# Compound activity: PubChem BioAssay, Broad Institute
# Rows were chosen to be rich in hits. Some 6.8% of all compounds tested hit in one or more screens of this group.
# Pf Dd2 inh: P. falciparum Dd2 growth inhibitors, primary screen, SYBR Green fluorescence, single dose replicates. 72 h; stronger effect = lower value. activity change, % at 10 µM. 94,000 tested, 2.3% active; in the data active = activity change below about -80%; inconclusive = no clear call, values can overlap the other calls
# C diff HTS: C. difficile growth inhibitors, primary screen, HTS. Clostridium difficile clinical isolate growth, OD600, 24 h; stronger effect = lower value. growth activity, negative = inhibition, % at 16 µg/mL (by protocol). 86,000 tested, 0.25% active. AID 1259249, 2017;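 active = mean growth activity at or below -80% and every replicate also at or below -80%; inconclusive = mean at or below -80% but some replicate above -80%; inactive = mean growth activity above -80%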
# T cruzi growth-1: T. cruzi intracellular proliferation inhibitors, primary screen, cell-based, beta-gal Tulahuen parasites, NIH3T3 host, luminescence; AID 624255, 2012; T. cruzi beta-gal in NIH3T3, GalScreen luminescence, 90 h; 77,000 tested, 5.9% active; inhibition, % at 8.34 µM;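 active = mean inhibition above about 93%, with at least 55% of replicates each passing it, limit read from the data, passing the limit was not always enough; inconclusive = only one of those two conditions holds; inactive = neither condition holds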
# T cruzi growth-2: T. cruzi intracellular proliferation inhibitors, confirmation, cell-based, NIH3T3 host, beta-gal parasite, luminescence, cherry-pick | 5,600 tested, 72% active | T. cruzi beta-gal in NIH3T3, GalScreen luminescence, 90 h | inhibition, % at 8.35 µM | shares compounds with T cruzi growth-1;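 active = mean replicate inhibition above about 95% and at least 55% of replicates individually reaching it, limit read from the data; inconclusive = only one of the two criteria is met; inactive = neither criterion is met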
# T cruzi growth-3: inhibitors of intracellular T. cruzi replication, confirmation, NIH3T3 host cells, beta-gal parasites, cherry-pick, set 2 | inhibition, % at 2.09 µM | shares compounds with T cruzi growth-1 | 5,600 tested, 21% active | T. cruzi beta-gal in NIH3T3, GalScreen luminescence, 90 h;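 active = mean inhibition above about 95%, with at least 55% of replicates also reaching it, limit read from the data; inconclusive = meets just one of the two conditions; inactive = meets neither condition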
# NIH3T3 tox: cytotoxicity in mouse NIH/3T3 fibroblasts, confirmation, cytotoxicity control for T. cruzi proliferation inhibitor project, cell-based, cherry-pick, single point | 5,600 tested, 14% active | NIH/3T3 viability, CellTiter-Glo ATP luminescence, 90 h | cytotoxicity (signal decrease), % at 8.35 µM | AID 651742, 2012 | shares compounds with T cruzi growth-1;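 active = mean signal decrease across replicates above about 35% based on untreated-well scatter, with enough replicates individually passing, limit read from the data; inconclusive = no rule stated though some were filed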
# NIH3T3 tox 2: NIH/3T3 fibroblast cytotoxicity, confirmation, cytotoxicity control, cell-based, cherry-pick, single point, set 2; shares compounds with T cruzi growth-1; NIH/3T3 viability, CellTiter-Glo ATP luminescence, 90 h; inhibition, % at 24.9 µM; 5,600 tested, 56% active;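 active = mean loss of cell viability signal at or above a set limit, and enough replicates individually reaching it; inconclusive = meets only the mean limit or only the replicate share; inactive = meets neither condition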
# Hits are given with their value; i = inactive; ? = inconclusive; nt = not tested or not shown.
SMILES,Pf Dd2 inh,C diff HTS,T cruzi growth-1,T cruzi growth-2,T cruzi growth-3,NIH3T3 tox,NIH3T3 tox 2
CN1C(=O)c2cc(NC(=O)Nc3ccc(Cl)cc3)ccc2OC[C@H]2O[C@H](CC(=O)O)CC[C@H]21,i,i,i,nt,nt,nt,nt
CN(C)C(=O)c1cccc(-c2ccc([C@@H]3[C@@H](CO)N4CCCCN(CCC(F)(F)F)C[C@@H]34)cc2)c1,i,i,i,nt,nt,nt,nt
C[C@@H]1CN([C@@H](C)CO)S(=O)(=O)c2ccc(/C=C/c3ccccc3)cc2O[C@@H]1CN(C)Cc1ccc(C(=O)O)cc1,i,i,i,nt,nt,nt,nt
C[C@H]1CCCCO[C@H](CN(C)CC2CCCCC2)[C@@H](C)CN([C@@H](C)CO)C(=O)c2cc(NC(=O)Nc3ccccc3)ccc2O1,i,i,i,nt,nt,nt,nt
C[C@H]1CN([C@@H](C)CO)C(=O)c2cc(-c3cccnc3)cnc2O[C@H]1CN(C)C(=O)C1CC1,i,i,nt,nt,nt,nt,nt
C[C@H](CO)N1C[C@H](C)[C@@H](CN(C)C(=O)NC2CCCCC2)Oc2cc(C#Cc3cccc(F)c3)ccc2S1(=O)=O,i,nt,nt,nt,nt,nt,nt
C[C@@H]1CN([C@H](C)CO)C(=O)c2cccc(N(C)C)c2O[C@H]1CN(C)Cc1ccc(C(F)(F)F)cc1,i,i,101,i,i,i,103
COC(=O)c1c(CC[C@@H](CO)NC(=O)N2CCC[C@H]2Cn2cc(C3(O)CCCCC3)nn2)oc(C(C)=O)c1C(=O)OC,nt,i,nt,nt,nt,nt,nt
CN1c2ccc(-c3ccccc3)cc2[C@H]2[C@H](CCN2C(=O)Cc2ccccn2)[C@@H]1CO,i,i,113,103,i,i,i
c1ccc(-c2ccc([C@H]3[C@H]4CNC[C@@H]3N4Cc3cc(-c4ccccc4)on3)cc2)cc1,i,i,nt,nt,nt,nt,nt
O=C(Nc1cccc(F)c1)N1CCCCN2[C@H](C1)[C@@H](c1ccc(C#Cc3ccccc3)cc1)[C@@H]2CO,i,i,i,nt,nt,nt,nt
N#C[C@H]1[C@@H](c2ccccc2-c2cccc(F)c2)[C@@H](CO)N1C(=O)NC1CCCC1,i,i,nt,nt,nt,nt,nt
CCS(=O)(=O)N1[C@H](CO)[C@H](c2ccc(-c3cccc(F)c3)cc2)[C@@H]1C#N,i,i,i,nt,nt,nt,nt
N#C[C@@H]1[C@H](c2ccc(-c3cccc(F)c3)cc2)[C@@H](CO)N1S(=O)(=O)c1cccc(F)c1,i,i,102,105,103,i,105
C[C@@H]1CN([C@@H](C)CO)C(=O)c2c(c3ccccc3n2C)-c2ccccc2CO[C@@H]1CN(C)C(=O)Nc1ccnc(N2CCOCC2)c1,i,i,nt,nt,nt,nt,nt
C[C@H](CO)N1C[C@H](C)[C@H](CN(C)S(=O)(=O)c2ccccc2F)Oc2cc(-c3ccncc3)ccc2S1(=O)=O,i,i,nt,nt,nt,nt,nt
N#Cc1ccc(-c2ccc3c(c2)[C@H]2[C@H](CCN2C(=O)c2ccc4c(c2)OCO4)[C@@H](CO)N3)cc1,i,i,i,nt,nt,nt,nt
C[C@@H]1CN([C@@H](C)CO)C(=O)c2cc(NS(=O)(=O)c3ccc(Cl)cc3)ccc2O[C@@H]1CN(C)Cc1ccc(-c2ccccc2)cc1,i,i,?,?,i,82.1,103.5
O=C(C1CCC1)N1CC2(C1)[C@H](c1ccccc1)[C@@H](CO)N2Cc1cccnc1,i,i,nt,nt,nt,nt,nt
N#C[C@@H]1N[C@@H](CO)[C@H]1c1ccc(C#CC2CCCC2)cc1,i,i,?,i,i,i,i
COc1ccc2c3c([nH]c2c1)[C@H](CO)N(S(=O)(=O)c1ccc(C)cc1)CC31CN(C(=O)Cc2cccnc2)C1,i,i,nt,nt,nt,nt,nt
C[C@@H]1CCCCO[C@@H](CN(C)CC2CCCCC2)[C@H](C)CN([C@H](C)CO)C(=O)c2cc(NS(=O)(=O)c3cccs3)ccc2O1,i,i,i,nt,nt,nt,nt
C/C=C/c1ccc2c(c1)O[C@@H](CN(C)Cc1ccccc1F)[C@H](C)CN([C@@H](C)CO)S2(=O)=O,i,i,115.8,95.8,i,56.9,104.7
COc1cccc(C#Cc2cnc3c(c2)C(=O)N([C@H](C)CO)C[C@@H](C)[C@H](CN(C)C)O3)c1,i,i,102,102,i,i,105
Cc1ccccc1S(=O)(=O)N1CC[C@@H]2[C@@H](CO)Nc3ccc(-c4ccc(C#N)cc4)cc3[C@@H]21,i,i,?,97.5,i,65.8,91.7
SMILES,Pf Dd2 inh,C diff HTS,T cruzi growth-1,T cruzi growth-2,T cruzi growth-3,NIH3T3 tox,NIH3T3 tox 2
CCS(=O)(=O)N1CCCCN2[C@H](CO)[C@@H](c3ccc(-c4ccccc4F)cc3)[C@H]2C1,i,i,i,nt,nt,nt,nt
CO[C@H]1CN(C)C(=O)c2ccc(NS(=O)(=O)CC(F)(F)F)cc2OC[C@@H](C)NC[C@H]1C,i,nt,i,nt,nt,nt,nt
COc1ccc(CN(C)C[C@H]2Oc3ccc(NC(=O)CCCCCC(=O)Nc4ccccc4N)cc3CC(=O)N([C@@H](C)CO)C[C@H]2C)cc1,i,i,nt,nt,nt,nt,nt
C[C@@H]1CN([C@H](C)CO)S(=O)(=O)c2ccc(C3=CCCC3)cc2O[C@H]1CN(C)C(=O)C1CCC1,i,i,110.7,i,i,i,24.3
C/C=C/c1cnc2c(c1)C(=O)N([C@@H](C)CO)C[C@@H](C)[C@@H](CN(C)Cc1ccc3c(c1)OCO3)O2,i,i,nt,nt,nt,nt,nt
CC(C)C#Cc1ccc([C@H]2[C@@H](CO)N3CCCCN(C(=O)NC(C)C)C[C@H]23)cc1,i,i,101.7,111.4,i,i,48.7
CCNC(=O)[C@H]1[C@H](CO)[C@H]2Cn3c(ccc(-c4ccccc4)c3=O)[C@@H]1N2C(=O)CC1CC1,i,i,nt,nt,nt,nt,nt
CCCNC(=O)N1CC2(CN(C(=O)C3CC3)C2)c2c([nH]c3cc(OC)ccc23)[C@@H]1CO,i,i,nt,nt,nt,nt,nt
C/C=C/c1ccc([C@H]2[C@@H](CO)N3CCCCN(C(=O)Nc4ccc(OC)cc4)C[C@H]23)cc1,i,i,?,i,i,i,90
COc1ccccc1CNC(=O)C[C@H]1CC[C@H](NC(=O)CN(C)C)[C@H](CO)O1,i,i,i,nt,nt,nt,nt
C[C@H]1CN([C@@H](C)CO)S(=O)(=O)c2ccc(Br)cc2O[C@H]1CN(C)S(=O)(=O)c1ccc(F)cc1,i,nt,106,106,i,i,?
